Assay [1] has as its target Sphingosine kinase 1 (Homo sapiens) (UniProt Q9NYA1). To be noted: at 1 µM.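 Note: mean SPHK1 inhibition value reported from the GSK PKIS kinase panel screen.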
For assay [2], the target named is T1, Sphingosine kinase 2 (Homo sapiens) (UniProt Q9NRA0).
T1 sequence (whole entry): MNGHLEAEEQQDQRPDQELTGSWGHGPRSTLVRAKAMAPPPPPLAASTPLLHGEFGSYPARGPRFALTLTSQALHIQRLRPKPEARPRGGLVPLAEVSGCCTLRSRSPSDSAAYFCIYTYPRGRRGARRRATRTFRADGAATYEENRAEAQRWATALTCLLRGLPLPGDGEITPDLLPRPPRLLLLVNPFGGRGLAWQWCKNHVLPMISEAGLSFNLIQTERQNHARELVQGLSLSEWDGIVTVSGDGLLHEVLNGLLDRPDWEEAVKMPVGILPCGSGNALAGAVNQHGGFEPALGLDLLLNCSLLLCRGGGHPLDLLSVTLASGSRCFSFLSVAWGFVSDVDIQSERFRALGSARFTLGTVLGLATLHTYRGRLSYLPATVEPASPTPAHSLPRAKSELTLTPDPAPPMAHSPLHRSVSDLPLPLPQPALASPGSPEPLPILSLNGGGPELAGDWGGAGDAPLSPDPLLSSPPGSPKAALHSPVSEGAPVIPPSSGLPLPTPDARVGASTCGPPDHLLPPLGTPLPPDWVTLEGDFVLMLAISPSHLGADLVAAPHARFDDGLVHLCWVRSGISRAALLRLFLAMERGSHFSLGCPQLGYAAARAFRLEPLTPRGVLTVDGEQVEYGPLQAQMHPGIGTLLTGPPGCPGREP
As to conditions: at 0.1 µM.

For assay [3], the target named is T1, Sphingosine kinase 2 (Homo sapiens). To be noted: at 1 µM.
Assay [4] addresses Casein kinase II subunit alpha (Homo sapiens) (UniProt P68400). As to conditions: at 0.1 µM.
Assay [5] has the same target. To be noted: at 1 µM.
Assay [6] addresses T2, Inhibitor of nuclear factor kappa-B kinase subunit alpha (Homo sapiens) (UniProt O15111).
T2 sequence (whole entry): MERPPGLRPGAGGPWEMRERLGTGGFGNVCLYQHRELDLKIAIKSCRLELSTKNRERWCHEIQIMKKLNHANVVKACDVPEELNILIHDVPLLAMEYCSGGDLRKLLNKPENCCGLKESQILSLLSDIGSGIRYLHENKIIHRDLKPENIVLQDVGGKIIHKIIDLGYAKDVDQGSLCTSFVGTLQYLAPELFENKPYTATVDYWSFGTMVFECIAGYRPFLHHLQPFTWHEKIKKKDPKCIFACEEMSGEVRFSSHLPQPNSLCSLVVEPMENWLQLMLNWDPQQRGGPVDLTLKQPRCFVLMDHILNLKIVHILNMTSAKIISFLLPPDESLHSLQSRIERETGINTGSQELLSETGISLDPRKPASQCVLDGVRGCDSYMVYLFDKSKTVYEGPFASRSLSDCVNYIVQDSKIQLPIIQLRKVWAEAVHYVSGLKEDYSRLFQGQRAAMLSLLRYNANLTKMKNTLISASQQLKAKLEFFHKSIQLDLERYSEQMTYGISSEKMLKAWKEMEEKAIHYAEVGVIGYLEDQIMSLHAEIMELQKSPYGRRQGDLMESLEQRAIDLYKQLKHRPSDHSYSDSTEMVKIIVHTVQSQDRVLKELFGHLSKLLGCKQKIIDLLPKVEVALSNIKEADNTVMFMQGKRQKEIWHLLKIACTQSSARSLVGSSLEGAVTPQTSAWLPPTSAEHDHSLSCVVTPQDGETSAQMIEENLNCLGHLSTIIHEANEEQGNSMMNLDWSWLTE
To be noted: at 0.1 µM.

The target of assay [7] is T2, Inhibitor of nuclear factor kappa-B kinase subunit alpha (Homo sapiens). As to conditions: at 1 µM.
Assay [8] addresses T3, Inhibitor of nuclear factor kappa-B kinase subunit beta (Homo sapiens) (UniProt O14920).
T3 sequence (whole entry): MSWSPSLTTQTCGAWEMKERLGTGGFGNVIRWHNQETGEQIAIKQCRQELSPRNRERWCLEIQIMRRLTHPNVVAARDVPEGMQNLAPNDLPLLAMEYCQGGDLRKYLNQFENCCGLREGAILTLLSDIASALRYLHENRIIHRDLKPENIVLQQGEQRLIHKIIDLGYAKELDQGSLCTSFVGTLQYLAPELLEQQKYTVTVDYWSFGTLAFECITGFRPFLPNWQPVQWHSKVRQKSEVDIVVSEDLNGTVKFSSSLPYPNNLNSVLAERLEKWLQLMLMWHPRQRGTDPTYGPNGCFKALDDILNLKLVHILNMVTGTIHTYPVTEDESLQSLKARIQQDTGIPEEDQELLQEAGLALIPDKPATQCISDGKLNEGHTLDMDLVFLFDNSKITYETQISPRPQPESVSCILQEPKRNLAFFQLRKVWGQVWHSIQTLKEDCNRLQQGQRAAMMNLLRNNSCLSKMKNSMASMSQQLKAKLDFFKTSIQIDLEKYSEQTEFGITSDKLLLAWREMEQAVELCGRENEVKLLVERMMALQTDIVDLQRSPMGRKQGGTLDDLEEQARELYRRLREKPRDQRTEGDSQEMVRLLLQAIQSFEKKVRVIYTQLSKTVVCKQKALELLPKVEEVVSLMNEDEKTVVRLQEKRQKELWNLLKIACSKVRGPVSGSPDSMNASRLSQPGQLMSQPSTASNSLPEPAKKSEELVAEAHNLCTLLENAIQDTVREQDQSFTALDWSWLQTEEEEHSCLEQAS
To be noted: at 0.1 µM.

For assay [9], the target named is T3, Inhibitor of nuclear factor kappa-B kinase subunit beta (Homo sapiens). As to conditions: at 1 µM.
In assay [10] the target is T4, Inhibitor of nuclear factor kappa-B kinase subunit epsilon (Homo sapiens) (UniProt Q14164).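 Note: mean inhibition of IKKε reported, from the GSK PKIS dataset.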
T4 sequence (whole entry): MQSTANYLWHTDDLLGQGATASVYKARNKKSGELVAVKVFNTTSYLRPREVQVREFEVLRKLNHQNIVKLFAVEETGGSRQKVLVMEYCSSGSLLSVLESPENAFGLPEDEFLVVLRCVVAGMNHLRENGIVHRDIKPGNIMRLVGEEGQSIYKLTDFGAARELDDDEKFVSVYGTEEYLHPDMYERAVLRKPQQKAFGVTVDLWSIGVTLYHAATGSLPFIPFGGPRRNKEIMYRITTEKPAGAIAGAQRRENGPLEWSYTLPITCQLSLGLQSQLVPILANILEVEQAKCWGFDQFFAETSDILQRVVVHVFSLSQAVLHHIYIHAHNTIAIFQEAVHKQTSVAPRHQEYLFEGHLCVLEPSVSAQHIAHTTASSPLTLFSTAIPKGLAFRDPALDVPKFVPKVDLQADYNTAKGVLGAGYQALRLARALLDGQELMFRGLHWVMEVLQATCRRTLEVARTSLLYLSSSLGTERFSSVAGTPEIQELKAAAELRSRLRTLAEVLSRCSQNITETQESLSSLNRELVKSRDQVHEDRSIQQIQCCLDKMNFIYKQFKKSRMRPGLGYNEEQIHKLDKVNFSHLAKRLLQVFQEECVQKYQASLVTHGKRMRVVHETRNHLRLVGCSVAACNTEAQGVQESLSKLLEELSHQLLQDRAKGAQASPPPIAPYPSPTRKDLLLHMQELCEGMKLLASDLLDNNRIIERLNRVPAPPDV
As to conditions: at 0.1 µM.

Casein kinase II subunit alpha (Homo sapiens), sequence (P68400 whole entry, looked up): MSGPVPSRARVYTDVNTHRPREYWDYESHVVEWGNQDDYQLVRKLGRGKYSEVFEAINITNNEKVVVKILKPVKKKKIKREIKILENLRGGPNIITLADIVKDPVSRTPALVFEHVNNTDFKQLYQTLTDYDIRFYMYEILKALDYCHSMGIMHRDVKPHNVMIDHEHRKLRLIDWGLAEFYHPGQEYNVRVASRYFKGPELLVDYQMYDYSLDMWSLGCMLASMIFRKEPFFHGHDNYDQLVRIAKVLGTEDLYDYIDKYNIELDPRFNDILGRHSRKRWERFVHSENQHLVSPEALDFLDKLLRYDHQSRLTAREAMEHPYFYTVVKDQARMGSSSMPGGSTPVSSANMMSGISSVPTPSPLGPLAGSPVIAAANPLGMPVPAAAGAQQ
Sphingosine kinase 1 (Homo sapiens), sequence (Q9NYA1 whole entry): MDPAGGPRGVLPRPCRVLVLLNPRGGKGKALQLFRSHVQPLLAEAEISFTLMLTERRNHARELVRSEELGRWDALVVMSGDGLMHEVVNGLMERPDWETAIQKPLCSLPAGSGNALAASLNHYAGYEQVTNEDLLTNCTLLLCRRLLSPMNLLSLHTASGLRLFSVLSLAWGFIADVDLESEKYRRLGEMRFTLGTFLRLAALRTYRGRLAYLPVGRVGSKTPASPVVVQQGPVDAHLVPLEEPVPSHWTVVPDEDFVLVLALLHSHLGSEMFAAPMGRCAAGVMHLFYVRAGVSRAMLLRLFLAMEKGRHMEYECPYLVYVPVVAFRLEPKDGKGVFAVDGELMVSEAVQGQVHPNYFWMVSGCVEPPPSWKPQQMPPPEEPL

In general, inhibition refers to the drop in the measured response relative to a control, in per cent. Consider `COc1cc2ncn(-c3cc(O[C@@H](C)c4ccccc4Cl)c(C(N)=O)s3)c2cc1OC`, for which the inhibition in assay [1] is -1.61%; in assay [2], -0.7%; in assay [3] it was 0%; in [4] it was 6.99%; in assay [5], 3.34%; in assay [6] it was 4.16%. Besides, the inhibition in assay [7] came out at 8.5%; in [8] it was 6.47%; in assay [9] it was 4.88%; in assay [10] it was 5.3%.
Consider `Cc1ccc(NC(=O)c2ccnc(N3CCCC3)c2)cc1-c1ccc(C(=O)NCC2CC2)cc1`, for which the inhibition in assay [1] is 0.63%; in [2], 0.74%; in assay [3] it was -0.47%; in [4], 7.04%; in assay [5], 4.49%; in assay [6], 0.55%. Moreover, the inhibition in assay [7] came out at 0.16%; in assay [8], 9.14%; in [9], 9.33%; in [10] it was 5.82%.
In the case of `COc1ccc(-c2nn3ncccc3c2-c2ccnc(Nc3ccc(Cl)c(C(F)(F)F)c3)n2)cc1`, the inhibition in [1] was -2.15%; in [2], -0.61%; in assay [3] it was 0.61%; in assay [4], 2.8%; in assay [5], 8.2%; in assay [6], 5.34%. The inhibition came out at 3.48% in assay [7], 5.25% in [8], 8.22% in assay [9] and 4.71% in assay [10].
With `CCn1c(-c2nonc2N)nc2c(N3CCCC3)nccc21`, the inhibition is -1.44% in assay [1]; 0.74% in assay [2]; -0.77% in assay [3]; -0.14% in assay [4]; -0.49% in assay [5]; 8.52% in assay [6]. Besides, the inhibition in [7] was 5.88%; in [8] it was 0.45%; in [9], -0.76%; in [10], -2.71%.
As for `COC(=O)Nc1nc2cc(Oc3cccc(NC(=O)Nc4cc(C(F)(F)F)ccc4F)c3)ccc2[nH]1`, the inhibition in assay [1] is 2.3%; in [2], 0%; in assay [3], 0.65%; in assay [4], -0.44%; in [5], -0.84%; in assay [6] it was -3.67%. The inhibition was found to be 4.99% in assay [7], 0.52% in assay [8], 1.91% in assay [9] and 1.54% in [10].
Regarding `O=C1Nc2ccc(C(=O)c3ccco3)cc2C1=Cc1cc(Cl)c(O)c(Cl)c1`, the inhibition was -1.68% in assay [1]; 1.43% in assay [2]; 1.2% in assay [3]; 18% in [4]; 55.2% in assay [5]; 2.59% in [6]. Moreover, the inhibition stood at 8.32% in assay [7], 5.21% in assay [8], 2.45% in assay [9] and 24.9% in assay [10].
Consider `O=C1NC(=O)C(c2cccc(Cl)c2)=C1Nc1ccc(O)c(Cl)c1`, for which the inhibition in [1] is -1.72%; in assay [2] it was -1.48%; in assay [3], -0.07%; in assay [4], -2.69%; in assay [5], -1.28%; in [6] it was 0.7%. The inhibition in assay [7] is 0.73%; in assay [8], -0.95%; in assay [9] it was -3.39%; in assay [10], -0.3%.
Regarding `CCc1cccc(NC(=O)Nc2ccc(Oc3ccc4nc(NC(=O)OC)[nH]c4c3)cc2)c1`, the inhibition in assay [1] is -3.46%; in [2], -1.39%; in assay [3] it was -2.51%; in [4], 1.32%; in assay [5], 4.86%; in [6], 4.74%. The inhibition in assay [7] is -0.97%; in assay [8], 3.09%; in assay [9] it was 2.83%; in [10], 2.77%.

Values taken from ChEMBL document CHEMBL1961873, “Compounds: GSK PKIS; Assays: Nanosyn kinase panel” (2012).
